Source: PubChem BioAssay (Columbia University Molecular Screening Center)
IL1B NFkB pot: enhancers of NFkB p65 translocation in HUVEC – imaging, IL-1B stimulus, high-content imaging, primary screen; HUVEC IL-1B NFkB p65 nuclear translocation imaging; activation, % at 2 µM; 0.3% of 94,000 active;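 active = activation above 40%, about the mean plus 3 SD, also judged a hit on visual image review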;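 also: percent activation is computed from the nuclear over cytoplasmic p65 intensity ratio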
VCAM1 TNFa inh: inhibitors of TNFa-induced VCAM1 expression, primary screen, imaging, HUVEC, TNFa stimulus, immunofluorescence; inhibition, % at 2 µM; AID 802, 2007; HUVEC TNFa-induced VCAM-1 immunofluorescence, high-content imaging; 0.48% of 95,000 active;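 active = inhibition above the batch mean plus 3 SD, with images confirmed as a hit by eye, cut at about 37% in these data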;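 also: 0% = TNF-stimulated DMSO wells and 100% = unstimulated control wells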
HUVEC tox IL1B: cytotoxicity in IL-1B stimulated HUVEC, primary screen, cytotoxicity control for IL-1B NFkB translocation project, imaging, Hoechst nuclear count, IL-1B stimulus; cell count reduction, % at 2 µM; HUVEC cell count loss; 0.41% of 94,000 active;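 active = cell count reduction more than 3 SD above the screen-wide mean, cut at about 70% in these data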;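 also: normalized per plate to untreated control cells as the no-loss baseline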
IL1B NFkB inh: inhibitors of IL-1B driven NFkB p65 nuclear import, primary screen, imaging, HUVEC, IL-1B stimulus, high-content imaging; 0.43% of 94,000 active; inhibition, % at 2 µM; HUVEC IL-1B NFkB p65 nuclear translocation imaging; AID 796, 2007;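 active = inhibition above about 30% together with a positive call from visual inspection of the well image, limit read from the data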;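 also: nuclear over cytoplasmic p65 intensity ratio measured by imaging; 0% = IL-1B stimulated DMSO wells and 100% = unstimulated DMSO wells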
TNFa cytotox: cytotoxicity in TNFa-stimulated HUVEC, primary screen, cytotoxicity control for VCAM1 expression modulator project, imaging, Hoechst nuclei count; HUVEC TNFalpha-stimulated, Hoechst cell count; cell count reduction, % at 2 µM; 0.17% of 93,000 active;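 active = cell count reduction exceeding the screen mean by over 5 SD, scaled to untreated wells per plate, cut at about 78% in these data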;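 also: cells counted after 24 h of TNF alpha exposure following the 1 h pretreatment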
E-sel TNF inh: E-selectin induction blockers in HUVEC – imaging, immunofluorescence, high content, primary screen; HUVEC TNFa-induced E-selectin immunofluorescence; inhibition, % at 2 µM; 0.71% of 120,000 active; AID 1246, 2008;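 active = inhibition above the batch mean plus 3 SD, and confirmed as a hit on visual image review, cut at about 43% in these data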;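 also: 0% = TNF-stimulated DMSO wells and 100% = unstimulated control wells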
An asterisk follows results filed as active; ? = inconclusive; . = no result given. Most compounds without a hit are left out; they make up all but 1.7% or so of the library.

SMILES | IL1B NFkB pot | VCAM1 TNFa inh | HUVEC tox IL1B | IL1B NFkB inh | TNFa cytotox | E-sel TNF inh
CCOc1ccc(C)cc1-n1nc2ccccc2n1 | . | 11 | . | . | -38 | 51*
COC(=O)c1ccc(CNC(=O)COC(=O)c2ccc(N(C)C)cc2)cc1 | . | . | . | . | . | 24
O=C(NCCCN1CCCC1)C1CCN(C(=O)c2cc3sccc3n2Cc2ccc(F)cc2)CC1 | 10 | -6 | 9 | -10 | -14 | .
O=C(Cc1ccc(-c2ccccc2)cc1)NCCN1CCOCC1 | . | . | . | . | . | 95*
S=C(Nc1cccc2ccccc12)N1CCN(c2ncccn2)CC1 | -3 | -20 | 30 | 3 | -2 | -34
Cc1cc(SCC(=O)c2ccc3c(c2)OCO3)nc2ccccc12 | -57 | 12 | -40 | 57* | -8 | 5
Cc1ccc(NC(=S)N2CCC(N(C)CC3CCCO3)CC2)c(C)c1 (stereo unspecified) | -9 | 7 | 9 | -8 | 0 | .
CC1C/C(=C/c2ccccn2)C(=O)/C(=C/c2ccccn2)C1 (stereo unspecified) | . | . | . | . | . | 100*
COc1ccc(OC)c(C2=Nn3c(nnc3-c3cc(OC)c(OC)c(OC)c3)SC2)c1 | -3 | -12 | -15 | 3 | -7 | -41
CCOC(=O)C1=C(CC)OC(N)=C(C#N)C1c1cc(OC)ccc1OC (stereo unspecified) | . | . | . | . | . | 94*
Cc1ccc(NC(=O)N(CCCN2CCOCC2)Cc2cccnc2)cc1C | -9 | 8 | 14 | 9 | -28 | 27
CNC(=O)CN(C)S(=O)(=O)c1ccc(F)cc1 | 44* | 6 | 13 | -44 | -30 | -7
COc1ccc(N2CCN(CCCn3c(=S)[nH]c4ncccc4c3=O)CC2)cc1 | 10 | 4 | -2 | -10 | -3 | -2
COC(=O)C1(c2ccccc2)NC(c2cccs2)C2C(=O)N(c3ccccc3)C(=O)C21 (stereo unspecified) | 0 | 7 | 13 | 0 | -12 | -13
O=C(CC1SC(=O)N(c2ccccc2)C1=O)Nc1ccccc1 (stereo unspecified) | 5 | 11 | 9 | -5 | -19 | 14
CCOc1cc(NC(=O)c2ccco2)c(OCC)cc1NC(=O)CCC(=O)NCc1cccnc1 | 0 | ? | 6 | 0 | 100* | 11
O=C(c1ccco1)N1CCN(c2cc(C(F)(F)F)nc3ncnn23)CC1 | -6 | 8 | 6 | 6 | -6 | 17
CC(=O)Nc1ccccc1NS(=O)(=O)c1ccc(Cl)cc1 | -30 | 4 | 15 | 30* | -17 | -11
Nc1ncnc2nc(Sc3ccc(Cl)cc3)[nH]c12 | -34 | 8 | 6 | 34* | -10 | 2
Cn1c(CSCc2ccc(Cl)cc2)nnc1SCC(=O)Nc1nc2ccccc2s1 | 0 | 2 | -7 | 0 | -23 | -18
COc1cc(NC(=O)CN2CCCCC2)c(C)cc1[N+](=O)[O-] | . | . | . | . | . | -23
COc1ccc(-n2c(SCC(=O)NCc3ccco3)nc3c([nH]c4ccccc43)c2=O)cc1 | -2 | 14 | 9 | 2 | -18 | 82*
C/C(=N\O)c1ccc(N2C(=O)C3CC=C(Cl)CC3C2=O)cc1 (stereo unspecified) | -5 | -15 | 92* | 5 | -28 | -1
Cc1ccc(N/N=C/c2ccc3c(c2)OCCO3)cc1Cl | . | . | . | . | . | -7
O=C(Nc1ccc(-c2cn3ccsc3n2)cc1)C1CCCC1 | -100 | -2 | 90* | 100* | -35 | -5
SMILES | IL1B NFkB pot | VCAM1 TNFa inh | HUVEC tox IL1B | IL1B NFkB inh | TNFa cytotox | E-sel TNF inh
CCN(CC)CCCn1c(=S)[nH]c2cc(Cl)ccc2c1=O | 0 | 2 | 78* | 0 | -3 | -46
O=C(NCCN1CCOCC1)c1cc2cc(Cl)cc(Cl)c2oc1=O | 34 | 10 | -32 | -34 | -3 | -1
O=C1CCCCN1CCc1c[nH]c2ccccc12 | 5 | -2 | 86* | -5 | 1 | -7
Cc1oc2cc3c(C(=O)N4CCCCC4)c(C)oc3cc2c1C(=O)N1CCCCC1 | 4 | 89* | 0 | -4 | 80* | -27
CN(C)CCCNc1cn[nH]c(=O)c1Cl | 11 | -9 | -2 | -11 | -7 | -4
COc1ccc2sc3c(=O)[nH]c4ccccc4c3c2c1 | 43* | 29 | -40 | -43 | 13 | -43
Fc1ccc(C(CNC(=S)NC2CCCCC2)N2CCOCC2)cc1 (stereo unspecified) | . | . | . | . | . | -7
COc1ccc(C2(CNC(=O)c3cc([N+](=O)[O-])cc([N+](=O)[O-])c3)CCCC2)cc1OC | . | . | . | . | . | 63*
O=C(CN1CCN(CC(=O)Nc2ccc(OCc3ccccc3)cc2)CC1)Nc1ccc(F)cc1 | -2 | -2 | 15 | 2 | 3 | 64*
CC(C)C(NS(=O)(=O)c1cccs1)C(=O)NCCN1CCN(c2ccccc2)CC1 (stereo unspecified) | -33 | -6 | 4 | 33* | -6 | 17
COC(=O)c1cc(Br)c(=O)n(Cc2ccncc2)c1 | -2 | 8 | -8 | 2 | 6 | 64*
O=C(Cn1cc(C(=O)C2CC2)c2ccccc21)NCc1ccccc1 | 19 | 4 | -31 | -19 | -9 | -2
Cc1nccn1CC(O)Cn1c2ccccc2c2ccccc21 (stereo unspecified) | 46* | 29 | -23 | -46 | -4 | -36
Cc1ccc(N2CC(C(=O)Nc3cccnc3)CC2=O)cc1 (stereo unspecified) | -6 | -2 | 28 | 6 | 16 | .
COc1ccc(C)cc1-n1nnnc1SCC(=O)Nc1cc(C)on1 | . | . | . | . | . | -40
CNC(=O)c1csc(-c2ccc(C)cc2)n1 | 6 | -3 | 11 | -6 | -7 | -1
CCCCc1nc(NCC2CCCO2)c(C#N)c2c1COC(C)(C)C2 (stereo unspecified) | -11 | 30 | 84* | 12 | -3 | -44
CCN(CC)S(=O)(=O)c1cccc2cc(C(=O)O)c(O)cc12 | -8 | 9 | 12 | 8 | -21 | 1
Cc1nc2scc(-c3ccccc3)c2c(=O)n1N=C1C=CC(=O)C=C1 | . | . | . | . | . | 88*
CCSc1nnc([C@H](Cc2ccccc2)NC(=O)OC(C)(C)C)o1 | -8 | -18 | -177 | 8 | -16 | 5
Cc1cc(C(=O)N2CCc3ccccc32)c2ccccc2n1 | 16 | 3 | 4 | -16 | -14 | 64*
COC(=O)Nc1ccc2ncn(C)c(=O)c2c1 | 14 | 14 | 10 | -14 | -31 | 1
CCOC(=O)C1=C(c2ccccc2)NC(=O)NC1c1ccc(O)c(OCC)c1 (stereo unspecified) | . | . | . | . | . | -3
Nc1nc2nccc(-c3cccnc3)n2n1 | . | . | . | . | . | 0
COC(=O)CCS(=O)(=O)c1ccc(Cl)cc1 | 16 | 2 | 2 | -16 | 3 | 27
CCCc1nc(-c2cc3ccc(C)cc3[nH]c2=O)no1 | -8 | -14 | 84* | 8 | -22 | -5
COc1ccccc1CC(=O)Nc1ccc(-c2noc(COc3cccc(C)c3C)n2)cc1 | -9 | 4 | -21 | 8 | -12 | -9
CC(C)(CO)NC(=O)CCCOc1ccc(Cl)cc1Cl | -1 | 93* | -51 | 1 | -29 | 8
Cc1cc(N2CCC(C)CC2)nc(NCc2ccccc2)n1 | . | . | . | . | . | -16
